Data on nine compounds can be found in PubChem BioAssay (NCI).

Some test systems named below: SR leukemia; RPMI-8226 leukemia; OVCAR-8 ovarian; OVCAR-5 ovarian; OVCAR-4 ovarian; SK-OV-3 ovarian; IGROV1 ovarian; OVCAR-3 ovarian; HS 578T breast; NCI/ADR-RES ovarian; T-47D breast; BT-549 breast; MDA-MB-435 melanoma; SW-620 colon; MCF7 breast; HCT-116 colon; HCC-2998 colon; KM12 colon.
Assay in all cases: NCI-60 one-dose screen, 48 h (100 = growth as untreated, 0 = no growth, -100 = all killed)
Conditions in all cases: 10 µM unless noted

The structures appear in SMILES notation. Compounds without any hit were thinned out: in the full panel of roughly 83,000, 20% have a hit.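 Note: values are percent growth. 100 is the growth of untreated cells, values between 100 and 0 indicate rising inhibition; between -100 and 0 indicates cell death.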 A number with no mark means an inactive call. Activity calls are given as the source filed them. The calls were made as follows: active = growth percent below 10; inactive = the rest.

With `Cc1csc(Nc2nc(-c3cccc(Br)c3)nc(C(Cl)(Cl)Cl)n2)n1`, the growth was 67.7% in the assay on SR leukemia; 35.8% in the assay on RPMI-8226 leukemia; 75.6% in the assay on OVCAR-8 ovarian; 69.9% in the assay on OVCAR-5 ovarian; 76.8% with OVCAR-4 ovarian; 76.1% in the assay on SK-OV-3 ovarian. Also, the growth in the assay with IGROV1 ovarian is 91.9%; in the assay on OVCAR-3 ovarian it was 14.9%; in the assay on HS 578T breast, 59.6%; in the assay with NCI/ADR-RES ovarian, 60.4%; in the assay on T-47D breast, 13.9%; in the assay on BT-549 breast, 85.4%. Besides, the growth in the assay with MDA-MB-435 melanoma is 65.3%; in the assay with SW-620 colon, 52.6%; in the assay with MCF7 breast it was 28.9%; in the assay with HCT-116 colon it was 47.7%; with HCC-2998 colon, 16.1%; in the assay on KM12 colon, 27.7%.

`Cc1ccc(/C=C(\C#N)c2cc3ccccc3n2C)cc1`: the growth with SR leukemia is 25.2%; with RPMI-8226 leukemia it was 14%; with OVCAR-8 ovarian, 38.9%; in the assay on OVCAR-5 ovarian it was 38.7%; with OVCAR-4 ovarian it was 61%; in the assay with SK-OV-3 ovarian, 67.8%. For the same compound, the growth with IGROV1 ovarian was 30.5%; with OVCAR-3 ovarian, -12.6% (active); in the assay with HS 578T breast, 34.1%; in the assay with NCI/ADR-RES ovarian it was -2.11% (active); in the assay on T-47D breast, 54.9%; in the assay on BT-549 breast it was 0.46% (active). The growth is -1.88% (active) in the assay on MDA-MB-435 melanoma; 31.8% in the assay with SW-620 colon; 18.4% in the assay with MCF7 breast; 16.2% with HCT-116 colon; 17.4% in the assay with HCC-2998 colon; 22.3% in the assay with KM12 colon.

`O=C(NO)c1ccc(Cn2c(=O)n(CCc3ccc(O)cc3)c(=O)c3ccccc32)cc1`: the growth with SR leukemia is 16.5%; in the assay on RPMI-8226 leukemia, 31.6%; with OVCAR-8 ovarian it was 36.2%; with OVCAR-5 ovarian, 86%; with OVCAR-4 ovarian it was 56.4%; in the assay with SK-OV-3 ovarian, 86.7%. In addition, the growth with IGROV1 ovarian was 74.9%; in the assay on OVCAR-3 ovarian, 18.9%; in the assay with HS 578T breast it was 58.8%; in the assay on NCI/ADR-RES ovarian, 92.8%; in the assay with T-47D breast, 11.8%; in the assay on BT-549 breast it was 65.7%. For the same compound, the growth was -15.6% (active) in the assay with MDA-MB-435 melanoma; 22.4% in the assay with SW-620 colon; 44.5% with MCF7 breast; 24.9% in the assay with HCT-116 colon; 79% with HCC-2998 colon; 22.7% with KM12 colon.

Consider `C/C(=N\Nc1cc(C)c2cc(C)ccc2n1)c1ccccn1`, for which the growth in the assay on SR leukemia is 0.29% (active); in the assay on RPMI-8226 leukemia, -33.4% (active); with OVCAR-8 ovarian, -60% (active); in the assay with OVCAR-5 ovarian, -33.3% (active); in the assay with OVCAR-4 ovarian, -83.1% (active); in the assay on SK-OV-3 ovarian it was 25.4%. The growth in the assay on IGROV1 ovarian is -35.9% (active); with OVCAR-3 ovarian it was -40.6% (active); in the assay on HS 578T breast it was 45.9%; with NCI/ADR-RES ovarian it was 1.12% (active); in the assay with T-47D breast, -50.4% (active); in the assay with BT-549 breast it was 21.2%. In addition, the growth is -89.4% (active) in the assay with MDA-MB-435 melanoma; -81.3% (active) in the assay with SW-620 colon; -76.1% (active) with MCF7 breast; -72.6% (active) with HCT-116 colon; -25.9% (active) in the assay with HCC-2998 colon; -46.9% (active) in the assay with KM12 colon.

Take `CC1(C)CC[C@]2(CO)CC[C@]3(C)C(=CC[C@@H]4[C@@]5(C)CC[C@H](NCO)C(C)(C)[C@@H]5CC[C@]43C)[C@@H]2C1`: the growth with SR leukemia is -34.7% (active); in the assay on RPMI-8226 leukemia, -29.1% (active); in the assay on OVCAR-8 ovarian, -35.6% (active); in the assay with OVCAR-5 ovarian, 2.64% (active); in the assay with OVCAR-4 ovarian, -32.5% (active); with SK-OV-3 ovarian, 70.8%. Also, the growth was -56% (active) in the assay with IGROV1 ovarian; -66.2% (active) in the assay on OVCAR-3 ovarian; 11.4% with HS 578T breast; -64.8% (active) in the assay with NCI/ADR-RES ovarian; 4.47% (active) in the assay on T-47D breast; 59.1% in the assay with BT-549 breast. The growth is -5.37% (active) in the assay with MDA-MB-435 melanoma; -71.9% (active) in the assay with SW-620 colon; -26.3% (active) in the assay with MCF7 breast; -78.2% (active) with HCT-116 colon; 6.82% (active) in the assay with HCC-2998 colon; -80.7% (active) in the assay on KM12 colon.

As for `COc1cccc(-c2nn(-c3ccccc3)cc2-c2ccnc(NCCNS(=O)(=O)c3ccccc3)c2)c1`, the growth with SR leukemia was 12.7%; with RPMI-8226 leukemia, 19.1%; with OVCAR-8 ovarian it was 27.7%; in the assay with OVCAR-5 ovarian, 72.3%; with OVCAR-4 ovarian it was 39.3%; in the assay on SK-OV-3 ovarian, 43.3%. In addition, the growth is 33.6% with IGROV1 ovarian; 42.6% with OVCAR-3 ovarian; 46.7% with HS 578T breast; 23.3% in the assay on NCI/ADR-RES ovarian; 4.18% (active) with T-47D breast; 36.5% in the assay on BT-549 breast. For the same compound, the growth with MDA-MB-435 melanoma is 10.7%; in the assay on SW-620 colon, 43.9%; in the assay with MCF7 breast, 14.9%; in the assay on HCT-116 colon it was 29.4%; with HCC-2998 colon it was 26.8%; with KM12 colon, 21.7%.

`C/C(=C(/c1ccccc1)c1ccc(N2C(=O)c3cccc4c(NCc5ccccc5)ccc(c34)C2=O)cc1)c1ccccc1`: the growth is 83.6% in the assay on SR leukemia; 102% in the assay with RPMI-8226 leukemia; 95% in the assay with OVCAR-8 ovarian; 102% in the assay with OVCAR-5 ovarian; 101% in the assay on OVCAR-4 ovarian; 111% with SK-OV-3 ovarian. In addition, the growth in the assay with IGROV1 ovarian was 94.8%; with OVCAR-3 ovarian, 110%; in the assay with HS 578T breast, 96%; in the assay with NCI/ADR-RES ovarian, 97.9%; with T-47D breast, 76%; with BT-549 breast, 100%. Also, the growth with MDA-MB-435 melanoma is 102%; in the assay on SW-620 colon it was 95.2%; with MCF7 breast it was 89.9%; with HCT-116 colon it was 87.1%; in the assay on HCC-2998 colon, 109%; with KM12 colon it was 91.5%.

As for `COc1cc(/C=N/NC(=S)NNC(=S)NC2CCCCC2)cc(OC)c1OC`, the growth with SR leukemia is 96.9%; in the assay on RPMI-8226 leukemia, 70.1%; with OVCAR-8 ovarian, 97.8%; in the assay on OVCAR-5 ovarian, 106%; in the assay with OVCAR-4 ovarian, 86.3%; in the assay on SK-OV-3 ovarian, 110%. Besides, the growth in the assay on IGROV1 ovarian is 89.9%; in the assay with OVCAR-3 ovarian it was 103%; in the assay on HS 578T breast, 106%; with NCI/ADR-RES ovarian, 97.5%; with T-47D breast, 69.9%; in the assay on BT-549 breast, 105%. The growth is 98.8% in the assay with MDA-MB-435 melanoma; 104% in the assay with SW-620 colon; 92.4% in the assay with MCF7 breast; 104% with HCT-116 colon; 112% in the assay with HCC-2998 colon; 95.1% in the assay with KM12 colon.

With `O=C1c2cc3c(cc2-c2c1c1ccc(Cl)cc1c(=O)n2C[C@H](O)[C@@H](O)[C@H](O)CO)OCO3`, the growth in the assay with SR leukemia is 0.866% (active); in the assay on RPMI-8226 leukemia, 0.957% (active); in the assay with OVCAR-8 ovarian, 1.03% (active); with OVCAR-5 ovarian, -2.44% (active); in the assay with OVCAR-4 ovarian, 18.6%; in the assay on SK-OV-3 ovarian, -23.1% (active). Moreover, the growth with IGROV1 ovarian is 9.99% (active); in the assay with OVCAR-3 ovarian it was -10.4% (active); with HS 578T breast it was 11.3%; with NCI/ADR-RES ovarian, 7.03% (active); in the assay with T-47D breast it was -8.86% (active); in the assay with BT-549 breast it was -1.82% (active). Besides, the growth is -39.2% (active) with MDA-MB-435 melanoma; 2.65% (active) with SW-620 colon; 1.66% (active) with MCF7 breast; 11.1% in the assay on HCT-116 colon; 16.3% in the assay on HCC-2998 colon; 7.14% (active) with KM12 colon.
